Laboratory results reported in PubChem BioAssay AID493085 (Broad Institute, 2011).
In all, about 2,400 compounds went through this assay and about 360 (15%) were called active. Inconclusive results (about 5%) are left out.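 The calls were made as follows: active = falling-signal curve with half-maximal concentration at or below ten times the top tested dose; inconclusive = flat fit at 30 to 70% inhibition, or poor fit; inactive = signal rise, flat within 30%, or potency beyond limit.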 A selection follows. Entries with a potency or affinity are not part of this list.

test: dox-induced RFP signal loss in R4-3T3 cells – cell-based, NIH3T3 R4, HSE-GFP and Tet-On RFP, cherry-pick, set 3, dose response (AID 493085); conditions: NIH3T3 R4 HSE-GFP/Tet-RFP reporter, fluorescence, 48 h; series mostly up to 19.5 µM;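 also: cells heat shocked 2 h at 42 °C with doxycycline to induce reporters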

Row | SMILES | outcome
1 | CCc1ccccc1-n1c(SCC(=O)Nc2ccc3c(c2)OCCO3)nc2[nH]ncc2c1=O | inactive
2 | CCCCn1c(=O)n(CC(=O)Nc2c(CC)cccc2CC)c(=O)c2c1nc(CO)n2CCC | inactive
3 | CCOC(=O)Cn1c(CN2CCN(c3cccc(Cl)c3)CC2)nc2c1c(=O)[nH]c(=O)n2C | inactive
4 | Cc1[nH]n(-c2ccccc2)c(=S)c1C=Nc1cccc([N+](=O)[O-])c1 | inactive
5 | CCOc1ccc(/C(O)=C2/C(=O)C(=O)N(CCCn3ccnc3)C2c2cccs2)cc1Cl (stereo unspecified) | inactive
6 | Cc1ccc(S(=O)(=O)N2CCN(C(=O)c3cccc(F)c3)CC2)cc1 | inactive
7 | O=C(O)c1cc(-c2cccc3ccccc23)nc2ccccc12 | inactive
8 | CC(C)Sc1nc2sccc2c(=O)n1-c1ccccc1 | inactive
9 | Cc1nc(NC(C)c2ccccc2)sc1C(=O)Nc1ccccc1 (stereo unspecified) | inactive
10 | COc1cccc(C(=O)Nc2ccc(NC(=O)C3CC=CCC3C(=O)O)cc2)c1 (stereo unspecified) | inactive
11 | CC(C)CN(CC(C)C)C(=S)NC1CCCCC1 | inactive
12 | O=[N+]([O-])c1ccc(N2CCN(Cc3ccc4c(c3)OCO4)CC2)nc1 | inactive
13 | O=C(NCc1ccc2c(c1)OCO2)c1cc2c(s1)CS(=O)(=O)C2 | inactive
14 | COc1ccccc1NC(=O)c1ccc([N+](=O)[O-])o1 | inactive
15 | COc1cc(C(=O)Nc2ccccc2NC(=O)c2cc(OC)c(OC)c(OC)c2)cc(OC)c1OC | inactive
16 | Cc1c(C(=O)NCc2ccc3c(c2)OCO3)sc2nc(-c3ccccc3)cn12 | inactive
17 | Cc1cccc(NC(=O)CN2C(=O)N/C(=C/c3cc(C)n(C(C)C)c3C)C2=O)c1 | inactive
18 | CCn1c(COc2ccc(C)cc2)nnc1SCC(=O)Nc1ccc2c(c1)OCCO2 | inactive
19 | COc1ccccc1Nc1nc(NCCCN(C)C)nc(N)c1[N+](=O)[O-] | inactive
20 | CCN(C(=O)Cn1c([N+](=O)[O-])cnc1C)c1ccccc1 | inactive
21 | CC(C)(C)c1cnnn1-c1ccc(C(=O)CCl)cc1 | inactive
22 | CC1(C)CC(=O)C2=C(C1)N(c1ccc(F)cc1)C(=O)CC2c1ccccc1 (stereo unspecified) | inactive

Row | SMILES | outcome
23 | O=C(COC(=O)c1cnccn1)Nc1ccc(Cl)cn1 | inactive
24 | Cc1cc(C(=O)CSc2nnc3ccccn23)c(C)n1-c1ccccc1 | inactive
25 | Cc1cc(C(=O)COC(=O)C2CC2)c(C)n1-c1ccc(F)cc1 | inactive
26 | COc1ccc(C(=O)CSc2nc(C)cc(=O)[nH]2)cc1C | inactive
27 | CC1C=Cc2ccccc2N1C(=O)c1ccccc1 (stereo unspecified) | inactive
28 | O=C(OCCN1CCN(c2ncc(C(F)(F)F)cc2Cl)CC1)c1ccc(Cl)cc1 | inactive
29 | CCN1CCN(c2cc(C)c3cc(NC(=S)N4CCCC(C)C4)ccc3n2)CC1 (stereo unspecified) | inactive
30 | COc1cccc(CC2(CO)CCN(S(=O)(=O)c3ccc(OC)cc3OC)CC2)c1 | inactive
31 | CC(C)CC(C(=O)Nc1cccc(O)c1)N1C(=O)c2ccccc2C1=O (stereo unspecified) | inactive
32 | COCCN(C(=O)COC(=O)/C=C/c1ccc(C(F)(F)F)cc1)c1c(N)n(Cc2ccccc2)c(=O)[nH]c1=O | inactive
33 | Cc1ccccc1OCC(=O)Nc1ccc([N+](=O)[O-])cc1 | inactive
34 | Cc1ccccc1OCC(=O)OCC(=O)c1ccc(-c2ccccc2)cc1 | inactive
35 | CN(Cc1ccccc1)C(=O)CCn1c(=O)oc2ccccc21 | inactive
36 | Cc1ccc(S(=O)(=O)NC(C)(C)CSc2nncn2N)cc1 | inactive
37 | CC1(C)C=C2C(=NN(c3ccccc3)C(N)=C2C#N)CO1 | inactive
38 | Fc1ccc(-n2cc(CNCCc3ccccn3)c(-c3ccccc3Cl)n2)cc1 | inactive
39 | O=C(CCl)Nc1ccccc1C(=O)c1ccccc1 | inactive
40 | O=C(CN1CCN(C(=O)c2ccccc2)CC1)Nc1ncc(Br)cc1Br | inactive
41 | O=C(OCc1cc(=O)n2cc(Br)ccc2n1)C1COc2ccccc2O1 (stereo unspecified) | inactive
42 | COc1ccc(CN(CCCN2CCOCC2)C(=O)Nc2cccc(Cl)c2)cc1OC | inactive
43 | CCOC(=O)Cc1cnc(NC(=O)c2ccccc2)s1 | inactive
44 | CCOC(=O)c1sc(NC(=O)Nc2ccccc2F)nc1C | inactive

Row | SMILES | outcome
45 | CN1CCN(c2ccc(NC(=O)c3ccc4ccccc4c3)cc2)CC1 | inactive
46 | COc1ccc(C(C(=O)NC2CCCCC2)N(C(=O)CCl)c2cccc(Cl)c2)cc1 (stereo unspecified) | inactive
47 | COc1ccc(C(C)NC(=S)NC2CCCCC2)cc1OC (stereo unspecified) | inactive
48 | Cc1ccc(Cn2c(=N)n(CC(=O)c3ccccc3)c3ccccc32)cc1 | inactive
49 | CCCCSC1=C(C#N)C(c2ccccc2C)CC(=O)N1 (stereo unspecified) | inactive
50 | O=C(CCc1ccccc1)Nc1cccc([N+](=O)[O-])c1 | inactive
51 | Cc1nc(-c2ccc(Cl)cc2)sc1C1(C)CC(c2ccc(Cl)cc2)=NO1 (stereo unspecified) | inactive
52 | CN(C)c1nc(OCCNC(=O)COc2ccc(Cl)cc2Cl)nc(N(C)C)n1 | inactive
53 | Cc1cccc(C(=O)NC2CCN(C(=O)Nc3ccc(F)cc3)CC2)c1 | inactive
54 | C[n+]1c(/C=C/c2ccc3c(c2)OCO3)ccc2ccccc21 | inactive
55 | CCc1cc(C(=O)NCC(C)(C)N2CCOCC2)sc1C | inactive
56 | CCOC(=O)c1ccc(NC(=O)NS(=O)(=O)c2ccc(C)cc2)cc1 | inactive
57 | CCOc1ccc(NC(=O)c2cccnc2C(=O)O)cc1 | inactive
58 | N=C1C(c2nc3ccccc3[nH]2)=C(O)CN1c1ccc(CC(=O)O)cc1 | inactive
59 | O=C(O)c1ccc(N2C(=O)CC(N3CCN(c4cccc(C(F)(F)F)c4)CC3)C2=O)cc1 (stereo unspecified) | inactive
60 | O=C(NNc1nc2ccccc2s1)Nc1ccccc1 | inactive
61 | COc1ccccc1Nc1ccc2nonc2c1[N+](=O)[O-] | inactive
62 | Cn1ccnc1Sc1cc(NCCCO)c([N+](=O)[O-])c2nonc12 | inactive
63 | COc1ccc(NC(=S)Nc2ccc(Oc3ccccc3)cc2)cc1 | inactive
64 | Cc1c(O)ccc2c(CC(=O)N[C@@H](Cc3ccc(O)cc3)C(=O)O)cc(=O)oc12 | inactive
65 | Cc1cc(=O)oc2c(C)c(OC(C)C(=O)NCCCN3CCOCC3)ccc12 (stereo unspecified) | inactive
66 | Cc1cc(NC(=O)COc2coc(CN3CCN(c4ccccc4F)CC3)cc2=O)no1 | inactive

Row | SMILES | outcome
67 | CCOC(=O)c1cc(C#N)c(NCc2ccccc2)nc1C | inactive
68 | Cc1ccc(S(=O)(=O)CCC(=O)Nc2ccc(Br)cc2)cc1 | inactive
69 | O=C(O)c1cc(S(=O)(=O)Nc2ccc3c(c2)OCCO3)c(Cl)cc1Cl | inactive
70 | CCc1ccc(-c2nc(CS(=O)CC(=O)NCc3cccnc3)c(C)o2)cc1 (stereo unspecified) | inactive
71 | COc1ccc(OC)c(NC(=S)NCc2cccnc2)c1 | inactive
72 | COc1ccc(OC)c(NC(=O)CSc2nc3ccccc3cc2Cc2ccccc2)c1 | inactive
73 | COc1ccc(N(CC(=O)NCc2ccc(F)cc2)C(=O)Cn2nnc(-c3ccc(C)o3)n2)cc1OC | inactive
74 | O=C(Cn1cnc2c(nnn2Cc2ccc(Cl)cc2)c1=O)N1CCCc2ccccc21 | inactive
75 | CCN(c1ccccc1)S(=O)(=O)c1ccc(Cl)c(C(=O)N(CC2CCCO2)C2CCS(=O)(=O)C2)c1 (stereo unspecified) | inactive
76 | O=C(O)c1csc(-c2ccccc2)n1 | inactive
77 | Cc1cc(/C=C2\SC(=S)N(Cc3ccco3)C2=O)c(C)n1-c1ccccc1 | inactive
78 | Cc1cc(C(=O)CN2CCC(C)CC2)c(C)n1-c1ccccc1F | inactive
79 | c1ccc(-c2nn[nH]n2)nc1 | inactive
80 | O=C(CCCNC(=O)/C(=C\c1ccccc1F)NC(=O)c1ccccc1)OCc1ccccc1 | inactive
81 | COc1ccc(C)cc1S(=O)(=O)Nc1cc2c3c(c1)CCC(=O)N3CCC2 | inactive
82 | COc1ccccc1NS(=O)(=O)c1ccc(C)c(C(N)=O)c1 | inactive
83 | CN(C)c1ccc(-c2nc3n(n2)C(c2cccnc2)C2=C(CC(C)(C)CC2=O)N3)cc1 (stereo unspecified) | inactive
84 | CCCn1c2ccccc2c2nnc(SCc3[nH]c(=O)[nH]c3C(=O)CCCCC(=O)OCC)nc21 | inactive
85 | CC(=O)NC(c1ccc(C)cc1)c1cc(Cl)c2cccnc2c1O (stereo unspecified) | inactive
86 | Cc1cccc(NCc2ccc(O)c3ncccc23)c1C | inactive
87 | Oc1c(CN2CCOCC2)cc(COCc2ccccc2)c2cccnc12 | inactive
88 | Cn1ncc([N+](=O)[O-])c1C(=O)Nc1ccccc1Cl | inactive

Row | SMILES | outcome
89 | CCN1C(=O)C(CC(=O)Nc2ccc(OC)cc2)N(Cc2ccc3c(c2)OCO3)C1=S (stereo unspecified) | inactive
90 | Cc1cc(N=Nc2ccc(Cl)cc2)cc(CN2CCCC2)c1O | inactive
91 | COc1ccc(C(=O)NC(=S)N2CCNC(=O)C2CC(=O)OC(C)C)cc1 (stereo unspecified) | inactive
92 | CCOC(=O)c1c(C)[nH]c(C(=O)COC(=O)C2=NNC(=O)CC2)c1C | inactive
93 | O=C(O)c1cc(S(=O)(=O)N(Cc2ccccc2)c2ccccc2Cl)ccc1Cl | inactive
94 | O=C(Nc1cccnc1)c1coc(=O)c2ccccc12 | inactive
95 | CC(C)c1ccc(NC2(C#N)C(=O)Nc3ccccc32)cc1 (stereo unspecified) | inactive
96 | O=C1SCC(c2ccccc2)=NN1Cc1ccccc1 | inactive
97 | CCOc1ccc(-n2c(O)c(/C=N/Nc3nnc(C)c(=O)[nH]3)c3ccccc3c2=O)cc1 | inactive
98 | CCOc1ccc(NCc2nnc(SCC(=O)Nc3cc(C)on3)n2-c2ccc(OC)cc2)cc1 | inactive
99 | CCOC(=O)c1cccc(NC(=O)CCS(=O)(=O)c2ccc(Br)s2)c1 | inactive
100 | CC(OC(=O)CN1C(=O)c2ccccc2C1=O)C(=O)NC1CCCCC1C (stereo unspecified) | inactive
101 | COC1CCCN(C(=O)c2ccc(OC3CCN(CCc4ccccc4)CC3)cc2)C1 (stereo unspecified) | inactive
102 | O=C(CCN1C(=O)/C(=C/c2ccc(F)cc2)SC1=S)NCCCn1ccnc1 | inactive
103 | Cn1nc(N)c2c(-c3ccccc3)c(C#N)c(N)nc21 | inactive
104 | Cc1c(NC(=O)C2CC(c3ccc(F)cc3)=NO2)c(=O)n(-c2ccccc2)n1C (stereo unspecified) | inactive
105 | Cc1ccc(N=C2NC(=O)/C(=C\c3cccs3)S2)cc1C | inactive
106 | O=C(NCc1ccccc1C(F)(F)F)C12CN(Cc3ccccc3)CC1C(c1ccc([N+](=O)[O-])cc1)=NO2 (stereo unspecified) | inactive
